# Measured values published in PubChem BioAssay (NCATS).
# Where “and” joins values, the source holds several entries; their conditions need not be identical. Equal values may be shown once. Unmarked numbers belong to inactive results. Records with an inconclusive call do not appear. For part of these data: Entries with a potency or affinity are not part of this list. Calls of active or inactive are those of the source. Unless noted, no rule for the calls is given here.
# How the values were obtained:
# [1] = Ebola virus entry assay, ratio channel
# [2] = Ebola virus entry assay, green channel fluorescence
# [3] = qHTS Assay for Identifying Gametocytocidal Compounds (AID 743244; active = well fitted curve in the direction sought with a large enough effect; an effect the other way counts as inactive or inconclusive;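 also: % is scaled to controls: 0 for no effect and ±100 for the full control effect; actives lower the fluorescent signal which means gametocytes are killed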); settings: P. falciparum 3D7 stage III-V gametocytes, alamarBlue, 72 h; max response: active compounds read low
# How it was run: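 Stage III-V P. falciparum 3D7 gametocytes, 20,000 per well, were exposed to compounds for 72 h at 37C, 5% CO2. AlamarBlue was then added for 24 h and viability was read as fluorescence at Ex 525/Em 598 nm.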
# [4] = qHTS assay for small molecule agonists of the antioxidant response element (ARE) signaling pathway measured by Nrf2-dependant transcriptional activity (AID 720636; active = well fitted curve in the direction sought with a large enough effect in the repeat runs; an effect the other way counts as inactive or inconclusive;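 also: HepG2 cells with an ARE-driven luciferase reporter; % of control where 0% means no effect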); settings: ARE-luc HepG2, Nrf2 luciferase reporter, 16 h; series mostly up to 92.4 µM
# How it was run: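 Nrf2-dependent transcription is measured in ARE-luc HepG2 cells: compound is applied for 16 hr at 37 C after a 6 hr attachment period, and luciferase activity is quantified by luminescence using ONE-Glo.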
# [5] = qHTS assay for small molecule antagonists of the retinoid-related orphan receptor gamma (ROR-gamma) signaling pathway - cell viability counter screen (AID 720652; active = well fitted curve in the direction sought with a large enough effect in the repeat runs; an effect the other way counts as inactive or inconclusive;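 also: compound exposure lasted 16 hr before ATP read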; also: potency is read from the fitted curve at half-maximal effect); settings: RORgamma reporter cell line viability counter screen; series mostly up to 92.2 µM
# How it was run: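 Cytotoxicity counter screen: intracellular ATP (CellTiter-Glo luminescence) measured in the doxycycline-induced CHO RORE-luciferase reporter line after 16 hr compound exposure at 37 C, 5% CO2.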
# [6] = qHTS assay for small molecule agonists of the antioxidant response element (ARE) signaling pathway measured by Nrf2-dependant transcriptional activity - cell viability counter screen (AID 720653; active = well fitted curve in the direction sought with a large enough effect in the repeat runs; an effect the other way counts as inactive or inconclusive; also: potency is read from the fitted curve at half-maximal effect; as to max response: % is scaled to controls: 0 for no effect and ±100 for the full control effect); settings: ARE-bla HepG2 viability, CellTiter-Glo ATP luminescence, 16 h; max response: active compounds read low
# How it was run: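 Cytotoxicity counter screen: intracellular ATP quantified by CellTiter-Glo luminescence in the same ARE-bla HepG2 plates, after 16 h compound exposure and a 2 h beta-lactamase substrate step.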
# [7] = qHTS assay for cell viability of HEK293 cells (AID 743288; active = well fitted curve in the direction sought with a large enough effect; an effect the other way counts as inactive or inconclusive; also: nearly all actives have a fitted effect of over 50% in size; also: potency is read from the fitted curve at half-maximal effect; as to max response: % is scaled to controls: 0 for no effect and ±100 for the full control effect); settings: ATP luminescence (CellTiter-Glo), 18 h; max response: active compounds read low
# How it was run: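 Viable-cell counts were inferred from luciferase-based ATP content in HEK293 cells seeded at 2,000/well, pre-incubated ≥5 h, then dosed with DMSO-solubilised compounds for 18 h at 37 C.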
# [8] = qHTS assay for cell viability of the p53RE-bla HCT-116 cell line (AID 743292; active = well fitted curve in the direction sought with a large enough effect; an effect the other way counts as inactive or inconclusive; also: nearly all actives have a fitted effect of over 55% in size; also: potency is read from the fitted curve at half-maximal effect); settings: p53RE-bla HCT-116 viability, ATP luminescence, 16 h; series mostly up to 95 µM
# How it was run: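 ATP-based luminescence, 16 h compound exposure at 37 C, p53RE-bla HCT-116 cells at 4,000/well.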
compound,measurement,setting,value
CN1C(=O)c2ccccc2C1=O,outcome,[1],inactive
same,outcome,[2],inactive
CN(C)CC/C=C1/c2ccccc2COc2ccc(CC(=O)O)cc21,outcome,[1],inactive
same,outcome,[2],inactive
CCCCC(CC)COC(=O)/C=C/c1ccc(OC)cc1 (stereo not drawn),outcome,[1],inactive
same,outcome,[2],inactive
O=C(NO)c1ccccc1,outcome,[1],inactive
same,outcome,[2],inactive
Nc1nc2ccc([N+](=O)[O-])cc2s1,outcome,[1],inactive
Nc1nnnn1-c1ccccc1,outcome,[1],inactive
same,outcome,[2],inactive
CC(C)C(C)(C)C(C)(C)C(C)(C)S,outcome,[1],inactive
same,outcome,[2],inactive
CS(=O)(=O)Nc1ccc([N+](=O)[O-])cc1Oc1ccccc1,outcome,[1],inactive
same,outcome,[2],inactive
CC(=O)Oc1cccc(C)c1,outcome,[1],inactive
same,outcome,[2],inactive
CC1=C(C/C=C(\C)CCC[C@H](C)CCC[C@H](C)CCCC(C)C)C(=O)c2ccccc2C1=O,outcome,[1],inactive
same,outcome,[2],inactive
C1=CC2C3C=CC(C3)C2C1 (stereo not drawn),outcome,[1],inactive
same,outcome,[2],inactive
CCc1c(C)[nH]c2c1C(=O)C(CN1CCOCC1)CC2 (stereo not drawn),outcome,[1],inactive
same,outcome,[2],inactive
CC(C)(C)c1nnc(NS(=O)(=O)c2ccccc2)s1,outcome,[1],inactive
same,outcome,[2],inactive
COC(=O)c1c(Cl)c(Cl)c(C(=O)OC)c(Cl)c1Cl,outcome,[1],inactive
same,outcome,[2],inactive
Brc1ccccc1-c1ccccc1,outcome,[1],inactive
same,outcome,[2],inactive
CC1=C(/C=C/C(C)=C/C=C/C(C)=C/C(=O)O)C(C)(C)CCC1,outcome,[1],inactive
same,outcome,[2],inactive
NCCO,outcome,[1],inactive
same,outcome,[2],inactive
CCC(C(=O)O)c1ccc(N2Cc3ccccc3C2=O)cc1 (stereo not drawn),outcome,[1],inactive
same,outcome,[2],inactive
COc1ccccc1O,outcome,[1],inactive
same,outcome,[2],inactive
CC(C)(C)C(O)/C=C/c1ccc2c(c1)OCO2 (stereo not drawn),outcome,[1],inactive
same,outcome,[2],inactive
CCCCCCCC(=O)OCC(O)CO (stereo not drawn),outcome,[1],inactive
same,outcome,[2],inactive
CCCCC(CC)COC(=O)c1ccccc1C(=O)O (stereo not drawn),outcome,[1],inactive
same,outcome,[2],inactive
OCc1c[nH]c2ccccc12,outcome,[1],inactive
same,outcome,[2],inactive
N=C1N=C(N)c2cc3ccccc3cc21,outcome,[1],inactive
same,outcome,[2],inactive
Cc1ccc(N)cc1O,outcome,[1],inactive
same,outcome,[2],inactive
CCCCCCCCCCCCCC[N+](C)(C)C,AC50,[1],25.1 µM (active)
CCC(C)(Oc1ccc(C2(c3ccc(OC(C)(CC)C(=O)O)cc3)CCCCC2)cc1)C(=O)O (stereo not drawn),outcome,[1],inactive
same,outcome,[2],inactive
COc1ccc2c(c1)c1c3n2CCN(C)C3=NCC1,outcome,[1],inactive
same,outcome,[2],inactive
O=c1cc(-c2ccccc2)oc2ccccc12,outcome,[1],inactive
same,outcome,[2],inactive
Nc1ccccc1N,outcome,[1],inactive
same,outcome,[2],inactive
CC(C)(c1ccc(O)cc1)c1ccc(O)cc1,outcome,[1],inactive
same,outcome,[2],inactive
CCCCC/C(C=O)=C\c1ccccc1,outcome,[1],inactive
same,outcome,[2],inactive
Nc1ccc([N+](=O)[O-])cc1O,outcome,[1],inactive
same,outcome,[2],inactive
Nc1nc2c(ncn2CCC(CO)CO)c(=O)[nH]1,outcome,[1],inactive
same,outcome,[2],inactive
CN(C)c1ccc(N=NS(=O)(=O)O)cc1,outcome,[1],inactive
CC(C)(C)c1ccc(O)c(O)c1,outcome,[1],inactive
same,outcome,[2],inactive
Nc1ccc(O)c([N+](=O)[O-])c1,outcome,[1],inactive
same,outcome,[2],inactive
CC(C)NCC(O)c1ccc([N+](=O)[O-])cc1 (stereo not drawn),outcome,[1],inactive
same,outcome,[2],inactive
Oc1ccc2c3c1O[C@H]1[C@@H](O)C=C[C@H]4[C@@H](C2)NCC[C@@]341,max response,[3],4.91%
same,outcome,[1],inactive
same,outcome,[2],inactive
CC(=O)[O][Hg][c]1ccccc1,Potency,[4],inactive
same,Potency,[5],1.33 µM (active)
same,Potency,[6],35.5 µM (active) and 14.1 µM (active)
same,Potency,[7],7.08 µM (active) and 22.4 µM (active)
same,Potency,[8],8.91 µM (active) and 10 µM (active)
same,AC50,[1],4.47 µM (active)
Cc1c(C)c2c(c(C)c1OC(=O)c1cccnc1)CC[C@@](C)(CCC[C@H](C)CCC[C@H](C)CCCC(C)C)O2,outcome,[2],inactive
CCOC(=O)C(=O)CCCCCCl,outcome,[2],inactive
C[N+](C)(C)CC(=O)O,max response,[3],-4.91%
same,outcome,[1],inactive
same,outcome,[2],inactive
COc1ccccc1N1CCN(CC(O)COc2cc(OC)c(OC)c(OC)c2)CC1 (stereo not drawn),outcome,[2],inactive
Nc1ccc(S(=O)(=O)Nc2ccccc2)cc1,outcome,[2],inactive
Nc1c(Cl)c(Cl)c(Cl)c(Cl)c1Cl,Potency,[4],inactive
same,max response,[6],1.83%
same,max response,[3],4.37%
same,max response,[7],-4.75%
same,Potency,[8],inactive
same,outcome,[1],inactive
COc1ncnc(NS(=O)(=O)c2ccc(N)cc2)c1OC,outcome,[2],inactive
[O-][n+]1cccc(/C(Cl)=N/OC[C@@H](O)CN2CCCCC2)c1,outcome,[2],inactive
C=CCNC(N)=S,outcome,[2],inactive
CCCCC(CC)COC(=O)c1ccc(N(C)C)cc1 (stereo not drawn),outcome,[2],inactive
CC(=O)N[C@@H](Cc1ccc(O)cc1)C(=O)O,outcome,[2],inactive
NCCCC(N)(C(=O)O)C(F)F (stereo not drawn),outcome,[2],inactive
CCCCOC(=O)c1ccccc1C(=O)OCc1ccccc1,Potency,[4],inactive
same,Potency,[5],inactive
same,max response,[6],-1.29% and -2.62%
same,max response,[3],13.2%
same,max response,[7],-13.6% and -13.5%
same,Potency,[8],inactive
same,outcome,[1],inactive
